Source: PubChem BioAssay (National Center for Advancing Translational Sciences (NCATS))
HT1080NT lethal: kills 2HG-producing HT-1080-NT fibrosarcoma cells. HT-1080-NT fibrosarcoma viability, CellTiter-Glo ATP luminescence, 48 h. Potency, µM (highest dose often 46.1 µM), without a hit: at the highest dose activity, negative = less viability, usual class: cytotoxic. actives 1.6% (n = 360,000). AID 686970;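 further: NT is the 2HG producing partner of a matched IDH1 knockdown line; 0% = DMSO-treated cells and -100% = media-only wells without cells; nearly all actives have a fitted effect of over 55% in size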
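Compounds were tested in concentration-response format on HT-1080-NT cells for 48 hours at 37 degrees C. Cell viability came from CellTiter-Glo luminescence; curves were classified by r2, response magnitude and activity.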
KB-3-1 cytotox: KB-3-1 parental cell cytotoxicity; KB-3-1 viability, CellTiter-Glo ATP luminescence, 72 h; Potency, µM (highest dose often 46.1 µM), actives largely listed as cytotoxic; actives 1.4% (n = 400,000); AID 1347075; further: nearly all actives have a fitted effect of over 60% in size
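Parental KB-3-1 viability, qHTS format: 72 h compound exposure, 37 °C; CellTiter-Glo; media-only wells and DMSO plates as controls; concentration-effect fits on corrected data.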
DT40 TDP1 no CPT: qHTS for Inhibitors of human tyrosyl-DNA phosphodiesterase 1 (TDP1): qHTS in cells in absence of CPT; Potency, µM (series often up to 46.2 µM), for the others: at the highest dose activity change, negative = growth inhibition, usual class: inhibitors; DT40 Tdp1-/- hTDP1 cells, no CPT, ATP luminescence, 48 h; actives 15% (n = 420,000); further: nearly all actives have a fitted effect of over 55% in size
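Growth of hTDP1-complemented DT40 Tdp1-knockout cells is measured by ATP luminescence after at least 48 hr compound exposure at 37 °C, with DMSO substituting for the 20 nM CPT used in the parallel screen.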
HT1080 IDH1KD tx: kills HT-1080 cells with IDH1 knockdown | HT-1080 IDH1 knockdown viability, ATP luminescence, 48 h | AID 686971 | actives 2% (n = 360,000) | Potency, µM (highest dose often 46.1 µM), without a hit: at the top dose activity, negative = toxicity, hits mostly cytotoxic;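 further: 0% = DMSO wells and -100% = cell-free medium wells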
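Using the IDH1-knockdown HT-1080 line run in the same batch and compound series as the NT line, viability after 48 h at 37 °C was determined by CellTiter-Glo luminescence and expressed as % activity.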
DT40 TDP1 CPT: DT40-hTDP1 cell growth loss with CPT. Potency, µM (titrated, usually from 46.2 µM), inactives show top-dose activity change, negative = growth inhibition, usual class: inhibitors. actives 12% (n = 420,000). AID 686979. chicken DT40 Tdp1-/-;hTDP1 cells + 20 nM CPT, ATP luminescence, 48 h; further: nearly all actives have a fitted effect of over 55% in size
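Chicken DT40 Tdp1-/- cells complemented with human TDP1, 400 cells/well, exposed to compounds plus 20 nM camptothecin for at least 48 h at 37 C; viability read as ATP content by CellTiter-Glo luminescence.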
KB-V1 MDR tox: kills drug-selected multidrug resistant KB-V1 cells; KB-V1 MDR cells viability, CellTiter-Glo, 72 h; Potency, µM (doses to about 46.1 µM), most hits filed as cytotoxic; actives 3.4% (n = 400,000); AID 1347076; further: nearly all actives have a fitted effect of over 60% in size
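KB-V1 MDR subline cells in DMEM (phenol-red free, 10% FBS) exposed to compounds in qHTS concentration series for 72 h at 37 degrees C. Viability read by CellTiter-Glo luminescence; concentration-effect curves fitted after normalization and correction.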
An asterisk follows results filed as active. This is a sample that favours compounds with a hit; in the whole collection about 19% have one here. The call rests on the fitted dose curve; in most records, active means well fitted curve in the direction sought with a large enough effect; inconclusive means small, poorly fitted or top-dose-only effect, or another doubt; inactive means no such curve, though single readings can be large; an effect the other way counts as inactive or inconclusive. Unless noted, on the % scale 0 is the no-effect control and ±100 the full control effect; potency means the concentration at half of the fitted maximal effect.

What do the screens show for `COC(=O)c1ccc(C(=O)OC)c(NC(=S)N2CCN(c3cccc(Cl)c3)CC2)c1`?
HT1080NT lethal: -4%; KB-3-1 cytotox: inactive; DT40 TDP1 no CPT: inconclusive; HT1080 IDH1KD tx: -13%; DT40 TDP1 CPT: -22%; KB-V1 MDR tox: 16µM*

Results for CCCNC(=O)C1(C)CCCN(Cc2ccccc2-c2ccccc2)C1 (configuration not stated) ?
HT1080NT lethal: inconclusive; KB-3-1 cytotox: inactive; DT40 TDP1 no CPT: inconclusive; HT1080 IDH1KD tx: 3%; DT40 TDP1 CPT: inconclusive; KB-V1 MDR tox: inactive

What do the screens show for `O=C(c1ccc2ccccc2c1)N1CCN(c2ccc(O)cc2)CC1`?
HT1080NT lethal: -8%; KB-3-1 cytotox: inactive; DT40 TDP1 no CPT: inconclusive; HT1080 IDH1KD tx: -11%; DT40 TDP1 CPT: inconclusive; KB-V1 MDR tox: 23µM*

How did COc1ccc(S(=O)(=O)c2cnc3ccc(OC)cc3c2N2CCC3(CC2)OCCO3)cc1 do in these assays?
HT1080NT lethal: -23%; KB-3-1 cytotox: inactive; DT40 TDP1 no CPT: 3.3µM*; HT1080 IDH1KD tx: -28%; DT40 TDP1 CPT: 8.2µM*; KB-V1 MDR tox: inconclusive

What do the screens show for `O=c1c(C(c2nnnn2C2CCCCC2)N2CCCCC2)coc2ccc(Cl)cc12` (configuration not stated)?
HT1080NT lethal: -4%; KB-3-1 cytotox: inactive; DT40 TDP1 no CPT: 21µM*; HT1080 IDH1KD tx: 4%; DT40 TDP1 CPT: inconclusive; KB-V1 MDR tox: inconclusive

How did CC(C(=O)OCC(=O)c1cccc([N+](=O)[O-])c1)N1C(=O)C2C3C=CC(C3)C2C1=O (configuration not stated) do in these assays?
HT1080NT lethal: 2%; KB-3-1 cytotox: inactive; DT40 TDP1 no CPT: -19%; HT1080 IDH1KD tx: 3%; DT40 TDP1 CPT: -13%; KB-V1 MDR tox: inactive

What do the screens show for `CC(=O)Nc1ccc(S(=O)(=O)N(C)CC(=O)NNC(=O)Cc2nc3ccccc3n2C)cc1`?
HT1080NT lethal: 6%; KB-3-1 cytotox: inactive; DT40 TDP1 no CPT: -21%; HT1080 IDH1KD tx: 12%; DT40 TDP1 CPT: -3%; KB-V1 MDR tox: inactive

How did CC(c1ccccc1)n1cc2c(c1-c1ccccc1Br)c(=O)n(C)c(=O)n2C (configuration not stated) do in these assays?
KB-3-1 cytotox: inactive; DT40 TDP1 no CPT: 18µM*; DT40 TDP1 CPT: 16µM*; KB-V1 MDR tox: inactive

What do the screens show for `O=C1CC(c2ccc3c(c2)OCCO3)Oc2ccc([N+](=O)[O-])cc21` (configuration not stated)?
HT1080NT lethal: inconclusive; KB-3-1 cytotox: inconclusive; DT40 TDP1 no CPT: 16µM*; HT1080 IDH1KD tx: 0%; DT40 TDP1 CPT: inconclusive; KB-V1 MDR tox: inconclusive

What do the screens show for `CCn1c(=N)c(C(=O)NC2CCCCC2)cc2c(=O)n3cccc(C)c3nc21`?
KB-3-1 cytotox: inactive; DT40 TDP1 no CPT: 9%; DT40 TDP1 CPT: 3%; KB-V1 MDR tox: inactive

Results for CCOc1ccc(NC(=O)N2CCc3ccccc3C2)cc1 ?
HT1080NT lethal: 9%; KB-3-1 cytotox: inactive; DT40 TDP1 no CPT: -14%; HT1080 IDH1KD tx: 12%; DT40 TDP1 CPT: -18%; KB-V1 MDR tox: inactive

What do the screens show for `Cc1ccc(Nc2nc(N)nc(CN3CCCCCC3)n2)cc1`?
HT1080NT lethal: -1%; KB-3-1 cytotox: inactive; DT40 TDP1 no CPT: inconclusive; HT1080 IDH1KD tx: -1%; DT40 TDP1 CPT: inconclusive; KB-V1 MDR tox: inactive

How did COc1cc(/C(C)=C/c2ccccc2)c2c(c1)oc1ccccc12 do in these assays?
KB-3-1 cytotox: inactive; DT40 TDP1 no CPT: 14µM*; DT40 TDP1 CPT: inconclusive; KB-V1 MDR tox: inactive

How did Cc1nc2ccccc2n(CC(=O)Nc2cc(Cl)cc(Cl)c2)c1=O do in these assays?
HT1080NT lethal: -13%; KB-3-1 cytotox: inactive; DT40 TDP1 no CPT: 15µM*; HT1080 IDH1KD tx: -17%; DT40 TDP1 CPT: 9.2µM*; KB-V1 MDR tox: inactive

How did CC1(C)N=C(SCC(=O)Nc2ccc(Cl)cc2)C(c2ccccc2)=N1 do in these assays?
HT1080NT lethal: -3%; KB-3-1 cytotox: inactive; DT40 TDP1 no CPT: inconclusive; HT1080 IDH1KD tx: -17%; DT40 TDP1 CPT: inconclusive; KB-V1 MDR tox: inconclusive

What do the screens show for `CCC(=O)N1CCN(c2c(Cl)cccc2[N+](=O)[O-])CC1`?
HT1080NT lethal: 2%; KB-3-1 cytotox: inconclusive; DT40 TDP1 no CPT: inconclusive; HT1080 IDH1KD tx: 0%; DT40 TDP1 CPT: inconclusive; KB-V1 MDR tox: inconclusive

What do the screens show for `COc1ncnc2c1ncn2CCCNCC(c1ccccc1)c1ccccc1`?
HT1080NT lethal: -15%; KB-3-1 cytotox: inactive; DT40 TDP1 no CPT: 18µM*; HT1080 IDH1KD tx: -8%; DT40 TDP1 CPT: 23µM*; KB-V1 MDR tox: inactive

Results for CCN1C(=O)[C@H]2[C@@H](c3ccc(-c4cccc(Cl)c4)c(OC)c3)N3CCC[C@@]3(C(=O)OC)[C@H]2C1=O ?
HT1080NT lethal: inconclusive; KB-3-1 cytotox: inconclusive; DT40 TDP1 no CPT: 9.2µM*; HT1080 IDH1KD tx: -11%; DT40 TDP1 CPT: 13µM*; KB-V1 MDR tox: inactive

What do the screens show for `COc1ccc2nc(NC(=O)c3ccccc3O)sc2c1`?
HT1080NT lethal: inconclusive; KB-3-1 cytotox: inconclusive; DT40 TDP1 no CPT: inconclusive; HT1080 IDH1KD tx: -28%; DT40 TDP1 CPT: -22%; KB-V1 MDR tox: inactive

How did COc1ccc(Nc2nc(N)nc(CSC(=S)N3CCN(c4ccccc4)CC3)n2)cc1 do in these assays?
HT1080NT lethal: -2%; KB-3-1 cytotox: inactive; DT40 TDP1 no CPT: 18µM*; HT1080 IDH1KD tx: -2%; DT40 TDP1 CPT: inconclusive; KB-V1 MDR tox: inactive

Results for CCOC(=O)C1CCN(C(=O)c2ccc(OCC(=O)Nc3cccc(C(F)(F)F)c3)c(OC)c2)CC1 ?
HT1080NT lethal: inconclusive; KB-3-1 cytotox: inactive; DT40 TDP1 no CPT: 9.2µM*; HT1080 IDH1KD tx: -10%; DT40 TDP1 CPT: 13µM*; KB-V1 MDR tox: inconclusive

Results for CCC(=O)c1ccc(OCCSc2ncccn2)cc1 ?
HT1080NT lethal: 10%; KB-3-1 cytotox: inactive; DT40 TDP1 no CPT: 18µM*; HT1080 IDH1KD tx: 4%; DT40 TDP1 CPT: inconclusive; KB-V1 MDR tox: inactive

How did COC(=O)c1sc(S(=O)(=O)N2CCN(c3ccccc3F)CC2)c(C(=O)OC)c1C do in these assays?
HT1080NT lethal: 6%; KB-3-1 cytotox: inactive; DT40 TDP1 no CPT: inconclusive; HT1080 IDH1KD tx: -12%; DT40 TDP1 CPT: 15µM*; KB-V1 MDR tox: inactive
